The source of these data is PubChem BioAssay AID748 (Sanford-Burnham Center for Chemical Genomics, 2007).

Among all 96,000 compounds or so, about 100 (0.1%) were called active.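 Rule for the calls: active = displacement above 50% at 20 µM plus a fluorescence interference ratio under 1.5; inactive = the rest.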 This excerpt belongs to a sample that is enriched for actives. Potency and affinity values are given separately.

In this assay the target is Bcl-2-like protein 10 (Homo sapiens) (UniProt Q9HD36). In words: displacers of TR3 peptide from Bcl-B, primary screen, selectivity assay for Bfl-1 inhibitor project, biochemical, fluorescence polarization, FITC-TR3 peptide (AID 748).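 Note: plate controls were wells without compound for no effect and wells lacking Bcl-B protein for full effect.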 The settings on record: FP displacement of FITC-TR3 peptide from Bcl-B; at 20 µM; active compounds read high.
Regarding `COc1ccc(S(=O)(=O)Cc2ccc(C(=O)N3CCc4ccccc4C3)o2)cc1`, the displacement was 9.8% (inactive).
In the case of `CCOC(=O)c1cc(CC)sc1NC(=O)CCC(=O)O` it was 1.7% (inactive); in that of `Cc1ccc(S(=O)(=O)N2CCCN(S(=O)(=O)c3ccc(C)c(C)c3)CC2)cc1C`, -11.3% (inactive); in that of `O=S(=O)(c1ccc(S(=O)(=O)N2CCCN(Cc3ccccc3)C2)cc1)N1CCCCCC1`, 0.8% (inactive).
In the case of `CCS(=O)(=O)/N=C(\N)c1ccccc1` it was 2.5% (inactive); in that of `O=C(CSc1ncccc1-c1nc2ccccc2[nH]1)N1CCN(c2ccccc2F)CC1`, -0.6% (inactive).
On to `CCCOc1ccc(Cc2nn3c(=O)/c(=C/c4ccco4)sc3nc2=O)cc1`, for which the displacement is -5.7% (inactive).
The result for `CCOc1cc(/C=C2\SC(=S)N(Nc3ccccc3)C2=O)ccc1O` reads -87.6% (inactive); that for `O=C(CNC(=O)c1ccco1)NCC(=O)OCc1ccccc1Br`, -3.7% (inactive); that for `COc1ccc2c(c1)c(=O)oc1c(C)c(OCC(=O)N3CCc4ccccc4C3)ccc12`, 17.9% (inactive).
The result for `CCn1nc(C)c(NC(=O)CCSc2nc(-c3ccco3)cc(C(F)(F)F)n2)c1C` reads -7% (inactive); that for `O=C(C[n+]1ccc(C(=O)N/N=C/c2ccc(Br)cc2)cc1)c1ccccc1`, 43.2% (inactive); that for `COc1ccccc1OCC(=O)NCc1ccco1`, 2.1% (inactive).
For `COc1ccc(C2C(=O)N(C3CCCCC3)CC(=O)N2Cc2ccco2)cc1` (configuration not stated), the displacement is -8.2% (inactive).
Regarding `Cc1cc(C)n(C(=O)CCN2C(=O)c3ccccc3C2=O)n1`, the displacement was -3.1% (inactive).
Turning to `CC(=O)Nc1cc(S(=O)(=O)Nc2ccccc2C)c(C)cc1C`, the displacement was -3.3% (inactive).
For the compound `Cn1c(N2CCN(C(=O)NCc3ccccc3)CC2)nc2ccccc21`, the displacement was 6.9% (inactive).
For the compound `COc1cccc(NC(=O)C(NC2CCCC2)c2ccccc2)c1` (configuration not stated), the displacement is 2.1% (inactive).
With `Cn1c(=O)c2nnn(/N=C(\c3ccccc3)C3CC3)c2n(C)c1=O`, the displacement is 0.7% (inactive).
In the case of `O=C(Nc1ccc(N2CCN(c3ccc(O)cc3)CC2)cc1)Oc1ccccc1` it was -11.2% (inactive); in that of `CCc1ccc2[nH]c(=O)c(C3C(C#N)=C(N)Oc4c3ccc3cccnc43)cc2c1` (configuration not stated), -4.7% (inactive); in that of `CC(=O)NC12CC3CC(C1)CC(C(=O)OCC(=O)Nc1ncc(Cl)cc1Cl)(C3)C2`, 40.7% (inactive).
For the compound `CCOC(=O)c1cnc2cc3c(cn2c1=O)CCCC3`, the displacement is 0% (inactive).
On to `O=[N+]([O-])c1ccc(Cl)c(-c2ccc(/C=N/c3c(-c4ccco4)nc4ccccn34)o2)c1`, for which the displacement is 31.7% (inactive).
In the case of `O=C(Nc1ccc(-c2nnc(-c3ccco3)o2)cc1)C(c1ccccc1)c1ccccc1`, the displacement is 3.9% (inactive).
As to `Cc1cc(C)cc(CC2CC(=O)N(c3ccc(Cl)cn3)C2=O)c1` (configuration not stated), the displacement is -1% (inactive).
The result for `O=[N+]([O-])c1cc(/C=N\Nc2nccs2)ccc1O` reads 107% (active); that for `O=C(Nc1ccc(N2CCOCC2)cc1)Nc1ccc(Cl)c(Cl)c1`, -11.1% (inactive).
Turning to `O=C(Nc1cccnc1)c1c(F)cccc1F`, the displacement was 7.8% (inactive).
Take `COc1cccc(OCC(=O)NC2CCCCC2)c1`: the displacement is -1.4% (inactive).
The result for `Clc1cccc(/C=N\Nc2nccs2)c1` reads -14.4% (inactive); that for `O=C1NC(c2ccco2)Nc2ccccc21` (configuration not stated), -1.7% (inactive); that for `COC(=O)c1ccccc1NC(=O)c1cc2ncc(Br)cn2n1`, 1.3% (inactive).
For the compound `COC(=O)c1ccc(C2Nc3ccc(/C(C)=N/NC(=O)C(OC)c4ccccc4)cc3C3C=CCC32)cc1` (configuration not stated), the displacement was 5.4% (inactive).
In the case of `CC(=O)c1c(COC(=O)c2ccco2)nc2ccccc2[n+]1[O-]` it was 68.3% (active); in that of `COc1ccc(CN2C(=O)CN(C3CCCCCC3)C(=O)C2c2ccc(F)cc2)cc1` (configuration not stated), -2.9% (inactive).
The result for `Brc1ccc(C2Nc3cccc4cccc(c34)N2)o1` reads 17.6% (inactive).
With `COc1ccc2c(c1)c(=O)oc1cc(OCC(=O)NC3CC3)ccc12`, the displacement was -27.3% (inactive).
For the compound `CCSc1nnc(NC(=O)c2cnccn2)s1`, the displacement was 58.3% (active).
`O/N=C/c1cccn1-c1ccc(O)cc1`: the displacement is 0.9% (inactive).
The result for `c1ccc(-c2cn3c(n2)CCc2ccc4cccnc4c2-3)cc1` reads -7.4% (inactive).
Regarding `C=CCN1C(=O)/C(=C2/Sc3ccccc3N2C)SC1=Nc1ccccc1C`, the displacement is -13% (inactive).
For `CCOC(=O)c1cccc(NC(=O)CSc2nc(N)cc(N)n2)c1`, the displacement was -1.6% (inactive).
Consider `Cc1ccc(Cl)c(OCC(=O)Nc2ccc3c(c2)OCCO3)c1`, for which the displacement was 1.3% (inactive).
In the case of `CC(=O)N1N=C(c2ccc3nccnc3c2)CC1c1ccccc1` (configuration not stated) it was 6% (inactive); in that of `Brc1ccc(-c2nn3c(-c4ccco4)nnc3s2)o1`, 30% (inactive); in that of `C/C(N)=C(/C#N)C(=O)CSc1nc2ccc(C)cc2[nH]1`, 8.9% (inactive).
The result for `O=S(=O)(c1ccccc1)N1CCSC1c1ccco1` (configuration not stated) reads -4.6% (inactive).
The result for `Cc1cc(NC(=O)COC(=O)[C@H](C)NC(=O)c2ccccc2)no1` reads 11.4% (inactive); that for `O=c1oc2c3c4c(cc2c2c1CCC2)OCCN4CCC3`, 49.8% (inactive); that for `CCN(CC)S(=O)(=O)c1cc(C(=O)Nc2ccc(Cl)cn2)ccc1C`, -1.9% (inactive).
Take `CCc1nnc(NC(=O)c2cnccn2)s1`: the displacement was -1% (inactive).
`COC(=O)c1ccccc1NC(=O)c1noc2c1CCCC2`: the displacement is -7.7% (inactive).
In the case of `O=C(NCN1CCN(c2ccccc2F)CC1)c1cccnc1` it was -3.4% (inactive); in that of `Cc1ccc(CNC(=O)CCn2nc(-c3ccc(Cl)cc3)ccc2=O)cc1`, -8.8% (inactive); in that of `O=C(Nc1ccc(N2CCCCC2)cc1)c1cccnc1Cl`, -16.3% (inactive).
`CC1(C)CC(=O)C2=C(C1)c1c(ccc3ccccc13)NC2c1ccco1` (configuration not stated): the displacement was -4.8% (inactive).
The result for `O=C(Nc1ccc(F)cc1F)c1cc2ncc(Br)cn2n1` reads -2.9% (inactive); that for `CC(/C=C/c1ccco1)=N/NC(=O)Cc1cccs1`, -47.4% (inactive).
For the compound `CCS(=O)(=O)N1CCN(c2cccc(C)c2C)CC1`, the displacement is 4.1% (inactive).
In the case of `Cc1c(NC(=O)c2cc(-c3ccccc3)on2)c(=O)n(-c2ccccc2)n1C` it was 1.8% (inactive).
The result for `CC1Cc2ccccc2N1C(=O)CSc1nc2cc3c(cc2cc1C#N)OCO3` (configuration not stated) reads 3.7% (inactive).
